# Experimental data from PubChem BioAssay AID686978 (National Center for Advancing Translational Sciences (NCATS), 2013).
# Out of some 420,000 compounds screened, about 64,000 (15%) were called active. Not shown: some 27% with an inconclusive outcome. Only a sample is shown. Values without a mark were called inactive. Calls come from the whole dose curve; as a rule, active = well fitted inhibition curve with a large enough effect; inconclusive = small, poorly fitted or top-dose-only effect; inactive = flat fitted curve, though single readings scatter. Peptide text beside a SMILES is read from it.
# Experiment: qHTS for Inhibitors of human tyrosyl-DNA phosphodiesterase 1 (TDP1): qHTS in cells in absence of CPT; note: nearly all actives have a fitted effect of over 55% in size
# Conditions: DT40 Tdp1-/- hTDP1 cells, no CPT, ATP luminescence, 48 h; activity change, negative = growth inhibition: at 46.2 µM (top of the series)
# Method in brief: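 DT40 Tdp1-/-;hTDP1 cells, no CPT (DMSO vehicle only), 400 cells/well; compounds pin-transferred; ≥48 hr, 37 °C; CellTiter-Glo 30 min RT dark, luminescence read.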
# % is set by controls: 0 for no effect and ±100 for the full control effect; potency is the fitted concentration of half-maximal effect.
SMILES,"activity change, negative = growth inhibition [%]",Potency
COc1cccc(N2CCN(C(=O)C3CCCN(S(=O)(=O)c4cnc[nH]4)C3)CC2)c1 (stereo unspecified),-25,
COc1cccc(NC(=O)CN(C)CC(=O)Nc2ccc3c(c2)CCC3)c1,-4,
CCCOc1ccc(C(=O)Nc2ccc3oc(-c4cccc(Cl)c4Cl)nc3c2)cc1,,7.31 µM (active)
O=C(O)c1c(NC(=O)N2CCCC2)sc2c1CCCC2,-12.9,
CCc1ccc(CNC(=O)c2cc3c(=O)n(CC)c4ccccc4c3s2)cc1,,29.1 µM (active)
CCc1c(C)sc(NC(=O)/C=C/c2ccc3c(c2)OCO3)c1C(=O)OC,-0.669,
Cc1ccccc1CN1CCNC(=O)C1CC(=O)NCCC1=CCCCC1 (stereo unspecified),7.28,
CCOC(=O)Cc1cccc(-c2cc(CCCCCCc3ccc(O[C@H]4O[C@H](COC(C)=O)[C@@H](OC(C)=O)[C@H](OC(C)=O)[C@@H]4OC(C)=O)c(-c4cccc(CC(=O)OCC)c4)c3)ccc2O[C@H]2O[C@H](COC(C)=O)[C@@H](OC(C)=O)[C@H](OC(C)=O)[C@@H]2OC(C)=O)c1,-2.24,
N#Cc1c(NC(=O)c2ccc(N3CCOCC3)c([N+](=O)[O-])c2)sc2c1CCCC2,,6.51 µM (active)
CCCCC(NS(=O)(=O)c1ccc(C)cc1)C(=O)Oc1ccc2c3c(c(=O)oc2c1)CCC3 (stereo unspecified),-29,
Cc1csc(NC(=O)Nc2ccccc2[N+](=O)[O-])n1,-20.3,
CN(C)CCCNC(=O)c1ccc2[nH]c3ccccc3c2c1,-12.1,
CC(=O)Nc1ccc(N2C(=O)C3C4CC(=O)C(c5ccccc54)C3C2=O)cc1 (stereo unspecified),-3.56,
CC(=O)Nc1ccc(NC(=O)COc2ncnc3ccccc23)cc1,-12.7,
Cc1ccn2cc(-c3nonc3C)cc2c1,-17.3,
COc1ccc(CCC(=O)N2CCN(S(=O)(=O)c3ccc(OC)cc3)CC2)cc1,-32.4,
COc1ccc2oc(C(=O)NCc3ccco3)c(C)c2c1,20.9,
CCc1ccc(-c2nn(-c3ccccc3)cc2CSC(=N)N)cc1,,23.1 µM (active)
O=C(Cc1ccccc1)Nc1ccc(C(=O)Nc2ccccc2C(=O)O)cc1,8.32,
O=C(CC1NCCNC1=O)Nc1cc(Cl)cc(Cl)c1 (stereo unspecified),-2.46,
c1ccc2c(c1)OCC(c1nn3cnnc3s1)O2 (stereo unspecified),9.7,
CN1CCN(C(=O)/C(=C\c2cccs2)NC(=O)c2cccs2)CC1,-7.36,
COc1cc(C(=O)NC2CCN(C)CC2)ccc1Nc1ncc2c(n1)N(C1CCC(O)CC1)CCC(=O)N2C (stereo unspecified),,16.4 µM (active)
CN1CN(C)c2ccc([N+](=O)[O-])c3cccc1c23,-15.8,

SMILES,"activity change, negative = growth inhibition [%]",Potency
O=[N+]([O-])c1ccc(/C=C/c2ccc3cccnc3c2)cc1,,10 µM (active)
O=S1(=O)C[C@@H](N2CCN(CCO)CC2)[C@H](COCc2ccccc2)N1,20.9,
C[C@H](NC(=O)c1[nH]cnc1C(=O)Nc1nccs1)c1ccccc1,-19.2,
COc1ccccc1CNCc1cccs1,-9.52,
CCCc1cc(=O)n2[nH]c(NCc3ccc(CC)cc3)nc2n1,-4.36,
COc1ccccc1C(=O)NCCC(=O)NC(C)CCc1ccccc1 (stereo unspecified),-17.9,
CCOC(=O)C1CCN(C(=O)C2CCN(S(=O)(=O)c3c(C)noc3C)CC2)CC1,-14,
CCn1cc(C(=O)NCC2CCCO2)c(=O)c2cc(S(=O)(=O)N3CCCCC3)ccc21 (stereo unspecified),-23,
COc1ccc(-c2ccc(C(=O)NC(C)C)c3occc23)c(C)c1,,16.4 µM (active)
COc1cc2cc(C(=O)N/N=C/c3cccc(OC)c3OC)[nH]c2cc1OC,,13 µM (active)
Cc1ccc(NC(=O)C2CC2c2ccccc2)cc1 (stereo unspecified),2.36,
CC(=O)Nc1ccc(S(=O)(=O)N2CCC(NC(=O)c3ccccc3)CC2)cc1,-9.1,
Cc1noc(C)c1COc1ccc2ccc(=O)oc2c1,1.31,
O=c1c2cc(-c3ccccc3)sc2nc2n1N=C(c1cccs1)CS2,,23.1 µM (active)
CCOC(=O)C1CCN(CCC(=O)Nc2cccc(C)c2)CC1,3.8,
Cc1ccc(-n2ncc3c(N4CCC(C(N)=O)CC4)ncnc32)cc1,20.4,
CCOc1ccc(-c2nnc(-c3ccco3)o2)cc1,2.07,
Nc1scc(-c2ccncc2)c1Cl,-16.4,
CC(=O)Nc1ccc(CC#N)cc1,10.2,
CSc1ccc(CN(C)CC(=O)NCc2ccc(F)cc2)cc1,-14.6,
CCOC(=O)COn1c(=O)c(-c2ccc(OCC)cc2)[n+]([O-])c2ccccc21,-0.585,
CCOc1ccccc1NC(=O)C1CCCN(C(=O)Nc2ccccc2)C1 (stereo unspecified),-0.555,
O=C(NCCc1ccccc1)C1CC1,19.3,
O=C(NNC(=O)c1cc(-c2ccccc2Cl)nc2ccccc12)c1csc(N2CCOCC2)n1,-11.1,

SMILES,"activity change, negative = growth inhibition [%]",Potency
CN(C)c1nc(N)nc(Cn2nnc(-c3ccc(C(F)(F)F)cc3)n2)n1,-22.4,
Cc1ccc(NC(=O)CN(C)C(=O)c2ccc(Cl)c(S(=O)(=O)NCc3ccco3)c2)cc1,11.9,
COc1ccc(CCNS(=O)(=O)c2ccc(Cl)s2)cc1OC,-25.5,
O=C(CNC(=O)c1cc(=O)[nH]c2ccccc12)Nc1ccc(F)c(F)c1,9.3,
CCC1SC(CC)C(=O)N(CC(=O)NC2CCCCC2)C1=O (stereo unspecified),-13.1,
COc1ccc(-c2nc3cnccn3c2NC2CCCCC2)cc1-c1cccc(Cl)c1,,25.9 µM (active)
O=C(O)c1cscn1,4.68,
Cc1ccsc1/C=N/n1c(=S)[nH]nc(C)c1=O,,13 µM (active)
COC(=O)CSC1=C(C#N)C(c2ccccc2OC)C(C(=O)OC)C(=O)N1 (stereo unspecified),-2.46,
O=C(/C=C/c1ccccc1[N+](=O)[O-])OCC(=O)N1CCCC1,18.5,
Cc1ccccc1NC(=O)C(C)OC(=O)CCC(=O)N(CC(C)C)c1c(N)n(CC(C)C)c(=O)[nH]c1=O (stereo unspecified),-7.3,
CC1CCCN(CCOCCOc2ccccc2-c2ccccc2)C1 (stereo unspecified),,23.1 µM (active)
Cc1cccc(NC(=O)c2ccccc2NC(=O)C(C)(C)C)n1,-13.1,
CCOC(=O)N1CCN(C(=O)c2ccc(S(=O)(=O)Nc3cccc(C(F)(F)F)c3)cc2)CC1,,6.51 µM (active)
C=CCOCCN(C)C1=NS(=O)(=O)c2ccccc21,-11.1,
COC(=O)CNC(=O)c1cc(-c2ccncc2)nc2ccccc12,-24.2,
CSCCC(Nc1ccc(S(=O)(=O)N2CCOCC2)cc1[N+](=O)[O-])C(=O)OCC(=O)N(C(C)C)C(C)C (stereo unspecified),-4.59,
COc1c(C=O)c(CCN(C)C(=O)c2ccc(F)cc2)cc2c1OCO2,-2.12,
CN(Cc1ccccc1)C(=O)c1ccc(NC2=NC3CS(=O)(=O)CC3S2)cc1 (stereo unspecified),-0.188,
Cc1ccc(C(=O)N/C(=C\c2ccco2)C(=O)N2CCSCC2)cc1C,2.18,
"CC[C@H](C)CCCCC(=O)N[C@@H](CCN)C(=O)N[C@H](C(=O)N[C@@H](CCN)C(=O)N[C@H]1CCNC(=O)[C@H]([C@@H](C)O)NC(=O)[C@H](CCN)NC(=O)[C@H](CCN)NC(=O)[C@H](CC(C)C)NC(=O)[C@@H](CC(C)C)NC(=O)[C@H](CCN)NC1=O)[C@@H](C)O (HELM PEPTIDE1{[CC[C@H](C)CCCCC(=O)[*:2]].[Dab].T.[Dab].[Dab].[Dab].[dL].L.[Dab].[Dab].T}$PEPTIDE1,PEPTIDE1,5:R3-11:R2$$$V2.0)",-2.38,
CC(=O)N(OCc1ccc(OC(C)C)c(Cl)c1)C(C)=O,24.4,
CC(C)=N/N=C1/NC(=O)C(Cc2ccccc2)S1 (stereo unspecified),14,
O=C(NNC(=S)Nc1ccc(Br)cc1Cl)c1ccco1,-8.5,

SMILES,"activity change, negative = growth inhibition [%]",Potency
CC(NC(=O)COc1cccnc1[N+](=O)[O-])c1ccc(Cl)cc1Cl (stereo unspecified),-2.29,
COc1ccc(-c2nnc(SC(C)C(=O)NC3CC3)o2)cc1 (stereo unspecified),12.8,
O=C(O)c1ccc(/C=N/NC(=O)c2ccc(Br)cc2)cc1,-10,
COc1ccc(C2CC(c3cccs3)=NN2C(=O)CSc2nncs2)cc1OC (stereo unspecified),-23.6,
Cc1cc(NC(=O)CSc2ncc(C(=O)Nc3ccc(Cl)cc3)c(=O)n2C)no1,-3.88,
Cc1cccc(NS(=O)(=O)c2ccc(C)c(C(N)=O)c2)c1,,9.2 µM (active)
NC(=O)C1(N2CCCCC2)CCN(C(=O)c2ccc(C#Cc3ccccc3)o2)CC1,-29.5,
CNc1[nH]ncc1[N+](=O)[O-],-6.95,
COc1ccc(/C=C2/C(=O)N(c3ccccc3)N=C2C)c(OC)c1,9.93,
CCCNC(=O)C1(C)CCN(Cc2ccc(Cl)c(Cl)c2)C1 (stereo unspecified),,20.6 µM (active)
COc1ccc(Cn2c(=O)[nH]c3cc(C(=O)N4CCN(C(=O)c5ccco5)CC4)ccc3c2=O)cc1,,11.2 µM (active)
COc1cccc(NC(=O)CSc2nnc(Cc3ccc(OC)c(OC)c3)o2)c1,-0.112,
O=C(Nc1ccc2c(c1)nc1n2CCCCC1)c1cc(S(=O)(=O)N2CCOCC2)ccc1Cl,,14.6 µM (active)
COc1ccc(F)cc1C(=O)C1CCCN(C(=O)CCc2ccccn2)C1 (stereo unspecified),,18.4 µM (active)
COc1ccc(CN2C(=O)C(CC(=O)NCCN3CCOCC3)CC(C(=O)N(C(C)C)C(C)C)=C2C)cc1 (stereo unspecified),-2.68,
Cn1c(SCC(=O)c2ccc(F)cc2)nnc1-c1ccccn1,-24.7,
CCCc1cc(-c2n[nH]c(=S)n2Cc2ccccc2)cs1,,29.1 µM (active)
CN(C)c1ccc(-n2cccc2/C=N/n2cnnc2)cc1,-5.16,
CS(=O)c1ccc(/C=C2\C=Cc3ccccc32)cc1 (stereo unspecified),,20 µM (active)
COC(=O)c1cc(NC(=O)C2C3C=CC(C3)C2C(=O)O)cc(C(=O)OC)c1 (stereo unspecified),3.17,
O=C(CSc1ncn[nH]1)NCc1ccc2c(c1)OCO2,7.22,
CC(C)N(C)C(=O)CCc1nnc(CCc2c[nH]c3ccccc23)o1,-6.57,
O=C(CCNS(=O)(=O)c1ccccc1)NCCSc1ccc(Br)cc1,-13.8,
CCCS(=O)(=O)N1CCCC(C(=O)NCCN2CCCCC2C)C1 (stereo unspecified),9.41,
